69 compounds from ChEMBL document CHEMBL3988442, “University of Dundee, Small-Polar-MMV Screening Library” (2021) can be followed below.

The campaign covered roughly 69,000 compounds. About 30 (0.04%) showed an effect of 50% or more. What follows is part of a selection rich in strong results, with near analogues and random picks from the rest.

This test addresses T1, Histidine--tRNA ligase (Trypanosoma cruzi (strain CL Brener)) (UniProt Q4DA54).
T1 sequence (whole entry): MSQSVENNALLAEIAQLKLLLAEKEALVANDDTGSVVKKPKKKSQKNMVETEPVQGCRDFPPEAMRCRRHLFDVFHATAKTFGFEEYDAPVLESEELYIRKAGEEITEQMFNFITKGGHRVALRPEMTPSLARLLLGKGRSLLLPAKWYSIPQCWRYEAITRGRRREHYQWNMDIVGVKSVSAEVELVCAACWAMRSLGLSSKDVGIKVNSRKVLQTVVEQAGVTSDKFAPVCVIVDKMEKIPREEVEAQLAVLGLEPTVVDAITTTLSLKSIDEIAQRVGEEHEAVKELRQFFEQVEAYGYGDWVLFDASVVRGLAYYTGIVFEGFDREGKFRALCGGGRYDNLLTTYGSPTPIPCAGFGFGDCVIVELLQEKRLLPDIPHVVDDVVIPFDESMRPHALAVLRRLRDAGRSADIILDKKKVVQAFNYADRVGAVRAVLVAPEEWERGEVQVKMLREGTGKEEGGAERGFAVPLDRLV
Put plainly: Trypanosoma cruzi histidyl tRNA synthetase (Tc-HisRS). It is filed as functional. Also on record: scale not given: direction of the effect not stated beside the values. To be noted: 30 µM.
As for `NC1CCN(C2CCN(c3ccc(-c4ccco4)cc3)CC2)CC1`, the Percent Effect came out at 43.5%. As for `CNc1nc2c(s1)C(c1c(F)cccc1Cl)CC(=O)N2` (centres undefined), the Percent Effect was determined as 52.2%. Consider `Cc1ccc(C(=O)N2C[C@H]3CCC[C@@]3(COCC3CCOCC3)C2)o1`, for which the Percent Effect was determined as 14.3%. Turning to `CC/N=c1/c(NC(=O)C2CC2)c(O)oc2ccccc12`, the Percent Effect turned out to be 3.51%. Turning to `CCCOCC1CCN(C(=O)Cn2cccc(OC)c2=O)C1` (centres undefined), the Percent Effect is 10.3%. Turning to `CNC(=O)[C@@]12CCC3(CCN(C(=O)COC)CC3)[C@@H]1CN(S(C)(=O)=O)C2`, the Percent Effect came to 3.74%.

Take `O=C(NCc1ccoc1)Nc1ccc(CN2CCOC2=O)cc1`: the Percent Effect was 3.25%. For `O=S1(=O)CCN(Cc2cccnc2)[C@H]2CCN(c3ncccn3)CC[C@H]21`, the Percent Effect was found to be 6.95%.

With `O=C(c1ccsc1)N1C[C@@H]2CCN(c3cccnc3)C[C@@H]2C1`, the Percent Effect was -1.97%. Regarding `Cn1cc(CN2CC[C@H]3OCC[C@@H](C(=O)Nc4cnccn4)[C@@H]3C2)cn1`, the Percent Effect turned out to be -1.22%. For `CC(=O)N1CCO[C@@H]2CN(C(=O)c3ccc4ccccc4c3)CC[C@@H]2C1`, the Percent Effect is -5.75%. As to `Cc1ccc2nc(C(=O)N3CCCC[C@]4(C)NC(=O)CCC[C@H]34)cn2c1`, the Percent Effect is 2.24%. Consider `CC(C)=CCN1C[C@H]2CC[C@@H]1CN(C(=O)c1ccc3c(c1)OCO3)C2`, for which the Percent Effect is -7.73%. On to `Cc1ccc(S(=O)(=O)N2C[C@H]3C[C@H](NC(=O)c4ccnn4C)[C@H]3C2)cc1`, for which the Percent Effect was 5.95%.

In the case of `COc1ccc(C)cc1CN1CCC(c2cc3ncccc3cn2)CC1`, the Percent Effect amounted to 66.2%. Take `CC(C)(C)c1nc(CNC2CCCN(c3cccnn3)C2)no1` (centres undefined): the Percent Effect was 0.595%. Turning to `Cc1cc(=O)n(C)cc1NC(=O)Cc1ccc(C(F)(F)F)cc1`, the Percent Effect is 14.2%. `CCO[C@@H]1CC[C@H]2[C@H]1OCCN2CCOCc1ccccc1`: the Percent Effect worked out at 4.12%. Turning to `O=C1N(CC2CC2)CCC12CCN(c1ncccn1)CC2`, the Percent Effect worked out at 4.51%. With `Cc1ccnc(OC[C@@]23CCO[C@@H]2CCN(c2ncccn2)C3)n1`, the Percent Effect amounted to 9.2%. `CNC(=O)[C@H]1C[C@@H]2CN(C(=O)NC(C)C)C[C@H]1O2`: the Percent Effect came out at 1.03%. For the compound `Cc1cc(=O)n(C)cc1NC(=O)Cc1cccc(F)c1`, the Percent Effect was found to be 14.2%. As for `CN1CCN2CCN(Cc3cnc(NCc4ccccc4)nc3)CC2C1` (centres undefined), the Percent Effect is 9.88%. On to `c1cc(CN2C[C@@H]3OCCN(CC4CCCO4)[C@@H]3C2)co1` (some centres undefined), for which the Percent Effect was found to be 2.94%.

On to `CNc1nc2c(s1)C(c1cccc(F)c1F)CC(=O)N2` (centres undefined), for which the Percent Effect worked out at 3.26%. Turning to `COCCN1CCN(Cc2nccs2)[C@H]2CS(=O)(=O)C[C@H]21`, the Percent Effect was 4.08%. `Cn1cc(NC(=O)CCc2ccsc2)ccc1=O`: the Percent Effect came to 18.2%. For `O=C(C1CCOCC1)N1C[C@H]2CCC[C@@]2(COc2cccnc2)C1` the value was 12.8%. Turning to `CN(C)C(=O)N1CCN(c2ccc3ccc(C(=O)NC4CC4)cn23)CC1`, the Percent Effect is 36.9%. With `CC(C)C(=O)N1CC[C@@H]2CN(Cc3ccncc3)S(=O)(=O)[C@@H]2CC1`, the Percent Effect is 1.07%. For `Cc1cnc(N2C[C@@H]3[C@@H](C2)OCC(=O)N3C)nc1` the value was 7.36%. For `COC[C@@]12CCC[C@@H]1CN(C(=O)N1CCCC1)C2` the value was 5.03%; for `CC(C)CN1C(=O)CO[C@@H]2CN(C(=O)CC(F)(F)F)C[C@H]21`, 7.53%; for `Fc1cccc(CN2CCC(c3cc4ncccc4cn3)CC2)c1F`, 33.9%. For `Cn1cc(N2C(=O)CC[C@@H]3[C@H]2CCN3C(=O)c2cscn2)cn1`, the Percent Effect turned out to be 8.16%. In the case of `CC(C)CN1CCS(=O)(=O)[C@@H]2CCN(S(=O)(=O)C3CC3)CC[C@@H]21`, the Percent Effect came to 1.07%. `Cn1cc(C(=O)N[C@H]2CN(S(C)(=O)=O)[C@@H]3CCCO[C@H]23)cn1`: the Percent Effect amounted to 4.9%. For `COc1cccc(C2CC(=O)Nc3nc(N4CCCCC4)sc32)c1OC` (centres undefined) the value was 74.5%; for `Cc1nc(CO[C@H]2CN(C(=O)c3cccnc3)[C@@H]3COC[C@H]23)cs1`, -1.03%; for `Fc1ccc(F)c(CN2CCC(c3cc4ncccc4cn3)CC2)c1`, 29.2%. The figure for `COc1ccc(C2CC(=O)Nc3nc(N4CCOCC4)sc32)c(OC)c1` (centres undefined) is 72%; for `COCCNC(=O)c1ccc2ccc(N(C)CC3CC3)n2c1` it is 26.4%. For the compound `CN1C(Cn2cccn2)C[C@@H]2CN(Cc3cnn(C)c3)CC[C@@H]21` (some centres undefined), the Percent Effect came to 7%. `COC[C@H]1CNC(=O)[C@@H]2CCN(Cc3cccc(C)n3)CC[C@H]12`: the Percent Effect is 3.92%.

With `CCC1=N[C@@]2(CC[C@@H]3CN(Cc4ccc(C)cc4)C[C@@H]32)C(=O)N1C`, the Percent Effect came out at 7.41%. The figure for `CNc1cc(-c2ccccc2CN)c2cc[nH]c2n1` is 40.2%. On to `Cc1noc(C)c1CN1C(=O)[C@H]2CC[C@@H]1CN(Cc1ccc(Cl)cc1)C2`, for which the Percent Effect was 3.17%. For the compound `CNc1cc(-c2cccc(CN)c2)c2cc[nH]c2n1`, the Percent Effect turned out to be 81.7%. Turning to `CNC(=O)[C@H]1C[C@@H]2CN(S(=O)(=O)c3cccc(C)c3)C[C@@H]2N1C`, the Percent Effect is 5.88%. Consider `COc1ccc(CN2CCN(C(=O)N(C)C)[C@@H]3CS(=O)(=O)C[C@@H]32)cc1F`, for which the Percent Effect was 3.06%.

With `Nc1nc2c(s1)C(c1c(F)cccc1Cl)CC(=O)N2` (centres undefined), the Percent Effect was -3.73%. `COc1cccc(C2CC(=O)Nc3nc(N4CCOCC4)sc32)c1OC` (centres undefined): the Percent Effect amounted to 65.2%.

With `CN(C)CCNC(=O)c1ccc2ccc(N(C)CC3CC3)n2c1`, the Percent Effect amounted to -9.13%. Take `O=C1C[C@H]2[C@@H](CCN2C(=O)Cc2cccs2)N1CC1CC1`: the Percent Effect was 5.83%. Regarding `CCCn1cc(NC(=O)c2ccc(S(C)(=O)=O)cc2)ccc1=O`, the Percent Effect was 56.7%. For `Cc1nc(CNC2CCCN(c3cccnn3)C2)no1` (centres undefined), the Percent Effect came out at 6.55%.

As for `O=C(CSc1nc2nncc-2c(O)n1-c1ccccc1)N1CCOCC1`, the Percent Effect came to 7.22%. Turning to `CC(C)Oc1ccccc1C1CC(=O)Nc2nc(N3CCOCC3)sc21` (centres undefined), the Percent Effect came to 1.24%.

Regarding `Cc1ccc(N2CCN(C(=O)CN3C[C@@H]4CC[C@H]3C4)CC2=O)cc1`, the Percent Effect stood at 6.47%. Regarding `O=C(Cn1c(=O)nc2n1C(=O)N(c1ccccc1)C2)NC1CCCCC1`, the Percent Effect was found to be 6.06%. Take `CNc1nc2c(s1)C(c1ccccc1F)CC(=O)N2` (centres undefined): the Percent Effect was 14.9%. `COCCN(C)C(=O)Cn1cccc(OC)c1=O`: the Percent Effect was 3.31%. As to `CC(=O)N1CC[C@@H]2O[C@@H](COCC(=O)N3CCCC3)CC[C@@H]21`, the Percent Effect was determined as 2.63%. The figure for `CC(C)(O)CCc1cccc(C(=O)NCc2cnn3cccnc23)c1` is 1.82%; for `O=C(O)c1cncc(Cc2ccccc2F)c1` it is -0.376%.

Consider `COC(=O)c1ccc(CNC(=O)Nc2ccc(=O)n(C)c2)cc1`, for which the Percent Effect was found to be 7.79%.

In the case of `CCN1CCN(S(=O)(=O)N2CCc3ccccc3C2)[C@H]2CS(=O)(=O)C[C@H]21`, the Percent Effect was 1.32%.

As to `COc1ccccc1C1CC(=O)Nc2nc(N3CCCCC3)sc21` (centres undefined), the Percent Effect is 74.5%.

As for `O=C([C@H]1C[C@@H]2CCN(c3cccc(F)c3)C[C@H]2O1)N1CCCC1`, the Percent Effect worked out at 0.952%.
